KB-3-1 cytotox = qHTS assay for MDR1-selective chemotherapeutics: Primary screen using the parental adenocarcinoma cell KB-3-1; AID 1347075, 2019; Potency, µM (titrated, usually from 46.1 µM), most hits filed as cytotoxic; KB-3-1 viability, CellTiter-Glo ATP luminescence, 72 h; 1.4% of 400,000 active; also: potency is read from the fitted curve at half-maximal effect; % is scaled to controls: 0 for no effect and ±100 for the full control effect; nearly all actives have a fitted effect of over 60% in size
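Cytotoxicity measured as CellTiter-Glo luminescence after 72 h at 37 C. Compound titrations were pinned onto drug-naive KB-3-1 parental adenocarcinoma cells grown in DMEM with 10% FBS, and normalized data fitted to concentration-response curves.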
IL1B secr inh = qHTS for Inhibitors of Inflammasome Signaling: IL-1-beta AlphaLISA Primary Screen. THP-1 LPS/ATP IL-1B secretion, AlphaLISA, 16 h; stronger effect = lower value. 4.7% of 360,000 active. activity change, % at 57.5 µM; in the data active = activity change below about -50%; inconclusive = mostly about -30% to -49%; also: % is scaled to controls: 0 for no effect and ±100 for the full control effect
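THP-1 cells pretreated 1 hr with compounds (up to 57.5 uM final), then stimulated with LPS (250 ng/mL final) plus ATP (1.25 mM final); secreted IL-1B measured by AlphaLISA after 16 hr, decreased signal indicating inhibition.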
MCF10A rerep = A quantitative high throughput screen for small molecules that induce DNA re-replication in MCF 10a normal breast cells. MCF 10A DNA re-replication, Hoechst nuclear intensity, 48 h. Potency, µM (titrated, usually from 46.1 µM), inactives show top-dose activity, positive = re-replication, hits mostly activators. 2.9% of 350,000 active. AID 624296, 2012; also: potency is read from the fitted curve at half-maximal effect; % of control where 0% means no effect; nearly all actives have a fitted effect of over 50% in size
SW480 rerep = A quantitative high throughput screen for small molecules that induce DNA re-replication in SW480 colon adenocarcinoma cells. SW480 DNA re-replication, Hoechst DNA content imaging, 48 h. Potency, µM (titrated, usually from 46.1 µM), without a hit: top-dose re-replication activation, most hits filed as activators. 1.8% of 340,000 active; also: potency is read from the fitted curve at half-maximal effect; % of control where 0% means no effect; nearly all actives have a fitted effect of over 55% in size
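Image-based read-out: total Hoechst fluorescence of nuclei (405 nm excitation, 500-530 nm emission), with hits raising the fraction of high-intensity nuclei. SW480 colon cells incubated 48 hr with compounds at 37 C.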
KB-V1 cytotox = qHTS assay for MDR1-selective chemotherapeutics: Primary screen using the drug-selected MDR subline cells KB-V1 | 3.4% of 400,000 active | Potency, µM (highest dose often 46.1 µM), hits mostly cytotoxic | KB-V1 MDR cells viability, CellTiter-Glo, 72 h; also: potency is read from the fitted curve at half-maximal effect; % is scaled to controls: 0 for no effect and ±100 for the full control effect; nearly all actives have a fitted effect of over 60% in size
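KB-V1 cells (P-gp-expressing MDR subline of KB-3-1) in phenol-red-free DMEM with 10% FBS were exposed to library compounds over a concentration series for 72 h at 37 degrees C. Viability read by CellTiter-Glo luminescence; concentration-effect curves fitted after normalization.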
Active calls of the source: *; i = inactive; ? = inconclusive; / = not tested or not shown; [ ] = dose if it differs, or a comment. The list is not random: actives were taken first. Their share in the collection is about 9.9%. Unless noted, calls follow the shape of the dose curve; as a rule, active = well fitted curve in the direction sought with a large enough effect; inconclusive = small, poorly fitted or top-dose-only effect, or another doubt; inactive = no such curve, though single readings can be large; an effect the other way counts as inactive or inconclusive.

SMILES	KB-3-1 cytotox	IL1B secr inh	MCF10A rerep	SW480 rerep	KB-V1 cytotox
Cc1ccc(S(=O)(=O)Nc2ccc(C(=O)Nc3ccncc3)cc2)cc1	i	7.9	15.3%	3.26µM*	i
CCOC(=O)c1[nH]c(C)c(C(=O)Nc2ccccc2C)c1C	?	-5.1	3.66µM*	?	i
CCn1ccc(C(=O)Nc2c(C)nn(Cc3c(F)c(F)c(F)c(F)c3F)c2C)n1	i	24.0	-1.1%	-34.1%	?
COc1ccc(C(=O)Nc2ccc(Cl)c(S(=O)(=O)Nc3ccccc3OC)c2)cc1	?	-1.4	9.1%	3.4%	2.31µM*
CC(C)COC(=O)N1CCN(S(=O)(=O)c2ccc3c(c2)CCC3)CC1	i	-4.7	6.8%	-8.8%	14.6µM*
Cc1nc(-c2ccc(NC(=O)c3ccccc3Br)cc2)cs1	i	-51.6*	17.2%	-8.2%	i
Cc1cc(C)c(NC(=O)CNC(=O)COC(=O)CN2C(=O)NC3(CCCC3)C2=O)c(C)c1	i	14.0	1.0%	-90.7%	i
COc1cccc(NC(=O)c2ccccc2-c2nc(-c3ccc(F)cc3)no2)c1	i	-8.9	6.9%	2.9%	18.4µM*
CCN(CC)c1ccc(NC(=O)c2ccccc2)cc1S(=O)(=O)Nc1ccccc1OC	i	-25.9	11.3%	5.6%	14.6µM*
O=C(NC1CCCCC1)c1cc2c(cc1Cl)N1CCCCCC1=NS2(=O)=O	i	5.9	-22.7%	?	i
COc1ccccc1-c1cc(NC=O)c2ncc(-c3ccc(S(C)(=O)=O)cc3)n2c1	13µM*	?	/	/	16.4µM*
O=C(NCC1CCCO1)c1cc2cc(Cl)ccc2[nH]1 (stereo not given)	i	-72.8*	2.4%	-1.2%[9.22 µM]	i
CC(C)C[C@@H](CO)N1CCN(Cc2ccc([N+](=O)[O-])cc2)CCC1=O	i	2.8	24.8%	-9.1%	i
COc1ccc(Br)cc1S(=O)(=O)N1CCN=C1c1ccccc1	/	8.9	-6.9%	13.7%	/
O=C(Cn1cc(C(=O)c2ccco2)c2ccccc21)NC1CC1	i	21.0	-1.6%	-4.4%	?
Cn1c(CN2CCCCC2)nc2cc(NC(=O)c3ccc(F)cc3)ccc21	?	?	9.0%	?	20.6µM*
OCCCNCc1ccc(N(c2ccccc2)c2ccccc2)cc1	?	-94.1*	38.4%	?	?
C=CCNCCCCOc1ccc(OCc2ccccc2)cc1	i	-50.9*	?	20.6µM*	i
CCC(C)NC(=O)CCC(=O)Nc1ccc2nc(N3CCOCC3)cc(C)c2c1 (stereo not given)	i	6.3	-1.2%	-5.8%	i
O=C(c1ccco1)N1CCC(n2nnc3ccccc32)CC1	i	11.5	6.2%	-4.3%	13µM*
COc1cc(F)ccc1CN1CCC(C(=O)Nc2ccc(Oc3ccccc3)nc2)CC1	?	-81.4*	6.6%	-0.8%	?
C=CCOCCN(CC)CC	i	25.2	1.8%	-4.4%	?
OCc1nc2ccccc2n1C/C=C/c1ccccc1	i	-19.6	15.4%	-7.4%	i
CCc1nc(SCC(=O)NCCc2ccccc2)c2oc3ccccc3c2n1	i	-10.6	8.9%	0.4%	18.4µM*
Cn1c(-c2cccc(Br)c2)cnc1NCc1ccccc1O	i	-68.7*	15.8%	-2.7%	i
SMILES	KB-3-1 cytotox	IL1B secr inh	MCF10A rerep	SW480 rerep	KB-V1 cytotox
O=C(NCCc1ccccc1)c1ccc2c(c1)CCN2S(=O)(=O)c1ccc(Cl)cc1	i	/	/	/	i
N#C/C(=N\Nc1ccc(S(=O)(=O)N2CCOCC2)cc1)C(N)=S	i	-7.4	-9.7%	3.8%	i
O=C1C=C(Nc2cccnc2)c2ccccc2C1=O	8.2µM*	-70.2*	9.2µM*	6.51µM*	?
Cc1cccn2c(=O)c3cc(C(=O)NCc4ccco4)c(=N)n(C4CCCCC4)c3nc12	i	-98.1*	23.1µM*	16.4µM*	?
O=[n+]1ccn([O-])c2ccccc21	/	/	-1.4%	-4.2%	/
COc1ccc(-c2nc(SCC(=O)Nc3ccc4c(c3)OCCO4)c(-c3ccc(C)cc3)[nH]2)cc1OC	i	/	/	/	i
COc1ccccc1OCC(=O)NCC1CCCCC1	i	7.4	3.9%	-2.1%	20.6µM*
COc1ccc(OC)c(NC(=O)COC(=O)CSc2ccc(Cl)cc2)c1	i	5.3	0.5%	-0.2%	i
c1ccc(-c2nnc(-c3ccccc3)o2)cc1	i	33.3	20.3%	5.1%	i
Nc1ccccc1S(N)(=O)=O	i	0.0	-1.2%	-80.2%	i
CCOC(=O)c1c(C)c(-c2ccccc2)n(CC(=O)NCCc2ccc(C)cc2)c1C	i	/	/	/	i
CC(=O)NO	i	14.6	-17.1%	3.3%	i
Cc1ccc2c(c1)C1CN(C)CCC1N2S(=O)(=O)c1ccccc1F (stereo not given)	i	-50.7*	-1.3%	12.9%	i
COc1ccc(NCc2ccc3c(c2)OCO3)cc1Cl	i	-93.4*	2.3%	1.5%	i
CCc1cc2c(=O)c(-c3cnn(-c4ccccc4)c3)c(C)oc2c(CN2CCCCC2)c1O	i	-14.1	?	1.7%	i
COc1ccccc1NC(=O)CN(Cc1ccco1)C(=O)c1ccc(-n2nc(C)cc2C)cc1	i	-3.8	2.2%	-12.0%	2.06µM*
CCOc1cc(N2CCOCC2)c(OCC)cc1NC(=O)c1cc(S(=O)(=O)N2CCOCC2)ccc1Cl	?	3.0	?	?	?
Cc1c(C(=O)NCc2ccco2)sc(=O)n1Cc1ccc(S(C)(=O)=O)cc1	i	?	/	/	i
COC1=Nc2ccccc2/C=C\c2ccccc21	?	0.9	/	/	i
